± gives the standard deviation of the averaged measurements. The full ranking holds about 25,000 sequences; the median of “ln(normalized median fluorescence intensity)” is about 8.6, and the highest 2% start at about 10. The list comes from a sample in which the highest values are over-represented; it also holds similar and randomly drawn sequences.

The subject of this assay is PfAP2-EXP AP2 domain (GST-tagged). Kind of assay: gcPBM binding intensity (ln(normalized median fluorescence intensity)); higher = stronger DNA binding. In outline:
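GST-tagged P. falciparum DNA-binding domains, expressed in E. coli (about 25 μg on average), were applied for 1 h to an Agilent 4 × 180k array of primer-extended double-stranded 36-bp intergenic genomic probes plus negative controls. The binding buffer was 1× PBS with 1% milk, 0.2 mg/ml BSA, 0.5% salmon testes DNA and 0.03% Triton X-100. Bound protein was detected with Alexa488 anti-GST antibody and scanned at 488 nm. Binding intensity is the highest Masliner-normalised natural-log median intensity across replicate spots of either probe orientation.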
For the sequence “AAAATACAATTTCTAGCACACAAAATATTATTATAA [CACACA_site9056]”, the “gcPBM binding intensity (ln)” value is 8.34 ± 0.37.
Consider “ATTCTACACAGACATACACACATATATATATATATA [CACACA_site5826]”, for which the “gcPBM binding intensity (ln)” value came to 10.2 ± 0.4.
For the sequence “TGACCGTTTTAAGAGTGTACAAAAAAAAAAAAAAAA [XGTACX_site4141]”, the “gcPBM binding intensity (ln)” value was 8.21 ± 0.43.
Under “ATATAAATAAAAAAAAGTACATAATATATAAAAATA [XGTACX_site3065]” stands 8.72 ± 0.33; under “ATATATATATATTGTACACACATTTATGCATATATA [CACACA_site5738]”, 9.97 ± 0.3; under “ATGGAATAATCACGTACACACAAGAAAAAAAAAAAT [CACACA_site527]”, 8.8 ± 0.56.
To “TTTGAATAAAAACAAAAAATTAAATTAAATTAAATA [CACACA_negctrl_site312]” belongs 8.15 ± 0.5; to “TTTTTTTTTTTGAGGAGGACACAAAAATATGCTACC [XGTACX_site756]”, 8.53 ± 0.26.
Under “ATATATATATATATATGTACATATACACATGTGTGC [XGTACX_site168]” stands 10.1 ± 0.33; under “TTCATTATTATTAACATACACACGTGTTATATACAC [CACACA_site4112]”, 8.66 ± 0.41.
On to “ATTATATATATATATAAACACACATAAATATAAATA [CACACA_site8291]”, for which the “gcPBM binding intensity (ln)” value turned out to be 8.56 ± 0.38.
Under “CTTAAAAAAATATATTGTACATATATATATACAACT [XGTACX_site1281]” stands 8.33 ± 0.3; under “ATCTTTCAATAATTCACACATATATATATATATATA [CACACA_site4598]”, 10.2 ± 0.28; under “AACTTACTCTTTACAAGTACGTAAAAGAAATAGAAA [XGTACX_site1782]”, 8.51 ± 0.41.
As for “ATACAACATATATATACACACATATAATAATAATAA [CACACA_site3367]”, the “gcPBM binding intensity (ln)” value amounted to 8.62 ± 0.42.
In the case of “CCACTAATAAATATTACACACATATAGATTTATATT [CACACA_site7465]”, the “gcPBM binding intensity (ln)” value was 8.41 ± 0.44.
On to “GGATAATATATTAGAACACACATATAGATGTAAAAA [CACACA_site6229]”, for which the “gcPBM binding intensity (ln)” value came to 8.57 ± 0.54.
As for “GTAATTTTGAGATGATGTACATATTTTTTCCTTGTC [XGTACX_site4103]”, the “gcPBM binding intensity (ln)” value amounted to 8.78 ± 0.47.
To “TTAATATAGATATAACCACACACATACATCTAATTC [CACACA_site8519]” belongs 8.65 ± 0.46; to “ATTATTGTTTATTGATTTTTGTTAAAATAGGAAATT [GTGCAC_negctrl_site181]”, 8.37 ± 0.4; to “ATATATATATATATATGTACACATATATGTGTTTGT [XGTACX_site62]”, 10.1 ± 0.26.
Regarding “TTTAATCATATGTTATATAATAAGCCCCCCCCCCAA [CACACA_negctrl_site486]”, the “gcPBM binding intensity (ln)” value stood at 11 ± 0.12.
Under “TACAAAAAAATAAAAAAAATTAAATAAATAAATATA [CACACA_negctrl_site45]” stands 8.17 ± 0.37; under “TATTTTTCCATTGGGGGTACATGTGTTATATTTATT [XGTACX_site5914]”, 10.4 ± 0.76; under “TACAATATAAAATACACACGCACACCGAAAAAAAAA [CACACA_site5865]”, 8.53 ± 0.4.
To “TTTTTTTTTTTTTCAAGTACATATATATATATATAA [XGTACX_site2098]” belongs 8.44 ± 0.45.
Consider “ATTTAGTATTCGAAACGTACACATATATATATATAT [XGTACX_site3910]”, for which the “gcPBM binding intensity (ln)” value stood at 10.2 ± 0.4.
Under “ATTTATTTTCTGTGTACACATATGTTGGGTATTTTA [CACACA_site5902]” stands 9.14 ± 0.45.
To “TATATATATATATATTGTACTGAACGTTTTTTTTTG [XGTACX_site8060]” belongs 10.2 ± 0.39; to “TATGTATCAAATAAATGTACATATATATATATATAT [XGTACX_site2189]”, 10.1 ± 0.49.
For the sequence “ATATATATGTATATATGTACATATATGTATATATAT [XGTACX_site4772]”, the “gcPBM binding intensity (ln)” value was found to be 8.66 ± 0.17.
Take “ATTTAAAAAATATATTGTACATATTTTATTATGTTT [XGTACX_site2984]”: the “gcPBM binding intensity (ln)” value stood at 8.29 ± 0.35.
Take ATATTTTATATAATAGTGCAAATAATATTAAATAAT: the “gcPBM binding intensity (ln)” value came out at 8.66 ± 0.21.
To TCAAAAATTTATATAGTGCAATATATATATAATGTA belongs 8.31 ± 0.42; to “CATATATACACATACACACACACACGGACACGCACA [CACACA_site6910]”, 8.87 ± 0.53.
“TGTATAATATTTGGTGCACACAAATTAACAACTGTT [CACACA_site9245]”: the “gcPBM binding intensity (ln)” value came to 9.21 ± 0.32.
Under “AAAAAAAAAAAAAAAACACACATATATGTATATATA [CACACA_site3276]” stands 8.28 ± 0.5; under “TTTTTATATATATTCTCACACACTTTTTATTTTAAC [CACACA_site657]”, 8.7 ± 0.46.
Turning to “ATTAAAATCATATACACACCCATATATATATATATA [CACACA_site5050]”, the “gcPBM binding intensity (ln)” value is 10.1 ± 0.34.
Under “TATAAAAATATATTTACACACTATATATATCGAAAG [CACACA_site1700]” stands 8.52 ± 0.38; under “AAATAAAAAGGGTGCACACAAAAATATATATATATA [CACACA_site1728]”, 10.5 ± 0.6; under “ATTTTTATAGAATGAACACACATATTATAGCATTTA [CACACA_site6842]”, 8.45 ± 0.38.
Under TTTTTTTTTTTGATGGTGCAATATATTAAATAGAAA stands 8.86 ± 0.28; under “AAAAATGGTGTTAACACACACATATATATATATATA [CACACA_site571]”, 10.2 ± 0.17.
Regarding “CATAAAAATGGATACACACACATAATATATTTATAT [CACACA_site7669]”, the “gcPBM binding intensity (ln)” value was found to be 8.61 ± 0.4.
Take “ATATAATATTTCATGTGGACACATTTTATGATTGTA [XGTACX_site8770]”: the “gcPBM binding intensity (ln)” value came to 8.74 ± 0.38.
To “TGATATTATATATATACACACATGTATGTATTTATA [CACACA_site4874]” belongs 8.32 ± 0.42; to “ATTTTTAAATACAGTACACACATGGGTTTAAATTAT [CACACA_site2884]”, 8.63 ± 0.38; to “GTTACATACAGATACACACACATATATATATATATA [CACACA_site4652]”, 10.2 ± 0.15.
To “GTGAGTGAAATATGCAAACACACACCCGAAAAATGT [CACACA_site3197]” belongs 8.7 ± 0.57; to “TTTTTTTATTATTAAAGTACTAAAAAATGAAAACTG [XGTACX_site6758]”, 8.26 ± 0.18; to “TACAAAAAAAAATAAAATACATATATATATATATAT [XGTACX_negctrl_site608]”, 10.3 ± 0.18.
Under “ATTAATTTTAATAAAGGTACACGTAGTTTTTTATTA [XGTACX_site7868]” stands 8.16 ± 0.34; under “ATTTTGTATATATTTTGTACATATTTTGTATATATT [XGTACX_site885]”, 8.68 ± 0.3; under “AAAGTTGTTACGAACATACACACGAACATACTCACG [CACACA_site604]”, 8.7 ± 0.69.
As to “AGGATACACAGACACACACACATATATATATATATA [CACACA_site907]”, the “gcPBM binding intensity (ln)” value turned out to be 10 ± 0.45.
Take “TATATATATAGACACACACACACATATATATATATA [CACACA_site9366]”: the “gcPBM binding intensity (ln)” value was determined as 10.1 ± 0.42.
To “TATATATTAAAAATAGTGCAAAATAATATATATATA [GTGCAC_site9716]” belongs 9.845 ± 0.049.

These data come from the supplement of paper PMC11417369.
